In PubChem BioAssay AID2380 (Sanford-Burnham Center for Chemical Genomics, 2010):
The campaign covered roughly 330,000 compounds. About 960 (0.29%) were called active. The entries come from a sample that favours actives as a whole. Values without a mark were called inactive.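 How the source made its calls: active means compounds whose signal lies at least 3.5 SD above the mean of all wells on their plate; inactive means the rest.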

assay: inducers of MIN6 beta-cell proliferation, primary screen, ATP luminescence, uHTS (AID 2380); conditions: MIN6 cells proliferation, ATPlite luminescence, 48 h; at 10 µM; active compounds read high; 100% = growth in 10% serum; cells starved in 0.2% serum;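 further: 0% = DMSO-treated cells in low-serum medium and 100% = 10% serum control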

Compound | proliferation
CCCCOC(=O)Nc1sc2nc(C)cc(C)c2c1-n1cccc1 | 0.21%
COc1ccccc1N=C(C)C1=C(O)COC1=O | -1.39%
CO/N=C/CC(=O)c1ccc(OC)cc1 | -1.22%
O=C(c1ccc2c(c1)N(Cc1ccc(F)cc1)C(=O)c1ccccc1S2(=O)=O)N1CCN(c2ccccn2)CC1 | -0.68%
CC(=O)CC(CC(=O)NC1CCCCC1)c1ccccc1 (stereo not given) | 0.52%
Cc1ccc(NC(=O)c2ccc(S(=O)(=O)NCC3CCCO3)cc2)cc1C (stereo not given) | -3.24%
CC1(C)C2CC=C(/C=N/NC(=O)c3ccc(Cl)cc3)C1C2 (stereo not given) | -2.07%
NC(=O)C1CCN(C2OC(=O)c3ccccc32)CC1 (stereo not given) | -1.61%
COc1ccc(OCC(=O)OCCN(C)C)cc1 | 0.06%
O=c1[nH][nH]c(C(F)(F)F)c1C=NCc1ccccc1Cl | -0.46%
CC(N)C12CC3CC(CC(O)(C3)C1)C2 (stereo not given) | -0.37%
NS(=O)(=O)c1ccc(-c2ccc(/C=C3\SC(=O)NC3=O)o2)cc1 | 2.43%
Cc1c(C(=O)NCCN(C)C)oc2ccc(S(=O)(=O)N3CCCC3)cc12 | 0%
CC1CCN(C(=O)/C(=C\c2ccccc2)NC(=O)c2ccccc2)CC1 | 2.17%
O=C(NN=Cc1ccc(N2CCOCC2)cc1)c1cc2ccccc2cc1O | -1.83%
CCC(C)NC(=O)/C=C/c1ccc(S(=O)(=O)NCc2ccco2)cc1 (stereo not given) | -2.61%
O=C(Nc1cccn(Cc2c(Cl)cccc2Cl)c1=O)c1ccc(Cl)cc1 | 0.88%
Cc1ccc(S(=O)(=O)NCCC(=O)OCC(=O)N(C)c2ccccc2)cc1 | 1.89%
CC(=O)OC(C(=O)NC1CCCCC1)c1ccccc1 (stereo not given) | 5.32% (active)
Cc1ccc(NC(=O)COC(=O)CNC(=O)c2ccc(Cl)cc2Cl)cc1S(=O)(=O)N1CCOCC1 | -0.42%
COc1ccc2cc(-c3[nH]ncc3CNCCn3nc(C)cc3C)ccc2c1 | -1.3%
Cc1nn(C(C)C(=O)NCCC2=CCCCC2)c(=O)c2nn(-c3ccccc3)c(C)c12 (stereo not given) | 11.7% (active)
CCCCn1c(N)c(N(CCOC)C(=O)c2cccc(S(=O)(=O)N3CCCCC3)c2)c(=O)[nH]c1=O | 1.76%

Compound | proliferation
Cc1ccc(OCC(=O)NNC(=S)NCc2ccccc2)cc1 | 1.61%
CN=C1SC(C(=O)O)CC(=O)N1C (stereo not given) | -0.72%
Cc1cccc(CN2CCC(n3nccc3NC(=O)c3ccccc3C)CC2)n1 | 0.34%
COc1ccccc1N=Cc1c(O)c2ccccc2oc1=O | 6.71% (active)
c1ccc(C[C@H]2CNCCN2CCC23CC4CC(CC(C4)C2)C3)cc1 | -8%
O=C1c2ccccc2S(=O)(=O)c2cc(N3CCN(c4ccccn4)CC3)ccc21 | 12.1% (active)
Cc1ccccc1CNC(=O)CCC(=O)N1Cc2ccccc2Oc2ncccc21 | 12.5% (active)
CCN1C(=O)[C@@H]2[C@@H](c3ccc(-c4ccccc4)cc3)N3CCCC[C@@]3(C(=O)OC)[C@@H]2C1=O | -7.4%
CN1C(=O)[C@H]2[C@@H](C3CC3)N3C(=O)CN(Cc4ccccc4)C(=O)[C@@]3(C)[C@H]2C1=O | 3.27%
CN(CCc1cnn(C)c1)Cc1cn(C)nc1-c1ccccc1F | -0.61%
CCC(C(=O)NC1CCCC1)N(C(=O)Cn1nnc(-c2ccc(C)o2)n1)c1ccc(OC)c(OC)c1 (stereo not given) | 5.41%
O=C(NNC(=S)NCc1ccccc1)c1ccc(OC(F)F)cc1 | 0% (active)
S=C(Nc1cccc(Cl)c1)Nc1ccc2cn[nH]c2c1 | 0% (active)
O=S(=O)(NCCc1ccc(F)cc1)c1cccc2cccnc12 | 3.17%
COc1ccc(Cl)cc1S(=O)(=O)Nc1cccc(C(=O)O)c1 | -0.59%
CCCOc1ccc(NC(=O)CC2C(=O)N(C)C(=S)N2Cc2ccc3c(c2)OCO3)cc1 (stereo not given) | 0%
CSc1nsc(NC(=O)Nc2ccccc2)n1 | -5.02%
O=C(O)c1cccc(S(=O)(=O)N2CC=C(c3ccccc3)CC2)c1 | 0.12%
CN1CCN(c2ccc(CNS(=O)(=O)c3cccc(F)c3)cc2)CC1 | -0.97%
Cn1c(=O)c2c(ncn2CC(COCc2ccccc2Cl)OCc2ccccc2Cl)n(C)c1=O (stereo not given) | -1.81%
C[C@@H](Nc1nc(-c2ccccc2)nc2c1oc1ccccc12)C(=O)O | -1.21%
O=C(COC(=O)c1ccccc1)Nc1cccc(S(=O)(=O)N2CCOCC2)c1 | 1.39%
